Screening results (PubChem BioAssay)
PLAP activator: human PLAP activation; activation fold at 20 µM; purified PLAP enzyme, luminescent substrate read-out; stronger effect = higher value; 96,000 tested, 1.2% active; AID 696; P05187; in the data active = activation fold above about 2
GALR2 ag: GALR2 (human) receptor agonism | O43603 | GALR2-expressing cells, agonist activation read-out | activation, % (test concentration not listed) | 140,000 tested, 0.48% active; in the data active = activation above about 5%, passing the limit was not always enough
S1P2 blocker: antagonists of human S1P2 receptor; inhibition, % at 5 µM; cell-based S1P2 antagonist assay, inhibition at 5 uM; 97,000 tested, 0.21% active; O95136; in the data active = inhibition above about 45%;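 note: CRE beta-lactamase reporter cells expressing human S1P2 stimulated with S1P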
Target sequence (O95136 whole entry, looked up): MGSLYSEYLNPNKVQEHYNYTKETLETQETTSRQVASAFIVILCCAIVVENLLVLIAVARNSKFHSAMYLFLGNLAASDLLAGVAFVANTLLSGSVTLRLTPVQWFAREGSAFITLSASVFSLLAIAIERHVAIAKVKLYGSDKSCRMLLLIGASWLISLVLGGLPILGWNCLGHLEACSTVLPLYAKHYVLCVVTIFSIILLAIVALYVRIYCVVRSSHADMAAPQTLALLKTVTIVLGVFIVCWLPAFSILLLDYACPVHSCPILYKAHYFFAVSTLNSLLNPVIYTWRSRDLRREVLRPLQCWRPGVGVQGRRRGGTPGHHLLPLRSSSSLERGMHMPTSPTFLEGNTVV
S1P2 ag: agonists of human S1P2 receptor; S1P2-expressing cell line, agonist reporter read-out; activation, % at 4.5 µM; 97,000 tested, 0.46% active; in the data active = activation above about 16%
GALR2 blocker: GALR2 (human) receptor antagonism | GALR2-expressing cells, antagonist mode | inhibition, % at 4 µM | O43603 | 140,000 tested, 0.39% active | AID 828; in the data active = inhibition above about 27%;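 note: cells stimulated with galanin 1-16 at roughly its EC80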
Large screens that a line does not name were inactive. Rows were chosen to be rich in hits. Some 2% of all compounds tested hit in one or more screens of this group.

Cc1cccc(-n2ncc3c(NC(C)C)ncnc32)c1	GALR2 blocker 27 (no result: S1P2 blocker, S1P2 ag)
CN(C)c1ccc(/C=N/NC(=O)CN(c2ccccc2Cl)S(C)(=O)=O)cc1Br	S1P2 ag 17
CCOc1cc(N2CCCC2)ccc1[N+](=O)[O-]	none (no result: PLAP activator, S1P2 blocker, S1P2 ag)
Cc1cc(N2CCCCC2)nc2ccc(NC(=O)CCC(=O)NCCC(C)C)cc12	PLAP activator 2.2
O=C(Nc1ccccc1)c1ccc(N2CCN(c3ccccn3)CC2)c(S(=O)(=O)N2CCOCC2)c1	PLAP activator 2.1
N=c1c(C(=O)NCc2ccc(F)cc2)cc2c(=O)n3ccccc3nc2n1Cc1cccnc1	S1P2 ag 21
O=C(Nc1ccccc1Cl)C1CCN(Cc2cnn(-c3ccccc3)c2-n2cccc2)CC1	PLAP activator 2
Cc1cccc2cc(CN(CCN(C)C)C(=S)Nc3ccccc3)c(=O)[nH]c12	none (no result: PLAP activator, S1P2 blocker, S1P2 ag)
CCOC(=O)c1cc(-c2ccc3c(c2)OCCO3)nc2c1c(C)nn2CCC#N	GALR2 ag 7.1
Cc1nc(SCC(=O)c2ccc(F)cc2)n[nH]1	PLAP activator 2.3 (no result: S1P2 blocker, S1P2 ag)
Cc1cc(C)nc(SCC(=O)N/N=C/c2cccs2)n1	none (no result: PLAP activator, S1P2 blocker, S1P2 ag)
CCOC(=O)c1sc2c(c1C)C(c1cccs1)C1=C(CCCC1=O)N2 (configuration not stated)	GALR2 ag 9.2, S1P2 ag 31
Cc1sc2nc3c(C(=O)N4CCN(c5ccccn5)CC4)cccn3c(=O)c2c1C	none
Oc1ccc(Nc2nc(N3CCCC3)c3ccccc3n2)cc1	none
NC(=O)Nc1ccccc1C(=O)N1CCC(O)(c2ccc(Cl)cc2)CC1	none (no result: PLAP activator, S1P2 blocker, S1P2 ag)
CCCCn1c(SCC(=O)N2CCCc3ccccc32)nc2c1c(=O)n(C)c(=O)n2C	none
c1ccc(CN2CCN(c3ncnc4nc[nH]c34)CC2)cc1	PLAP activator 2.1 (no result: S1P2 blocker, S1P2 ag)
Cc1oc(-c2ccccc2F)nc1CN1CCC(C(=O)NC2CCCc3ccccc32)CC1 (configuration not stated)	PLAP activator 2
O=C(CN1C2=NCCCN2c2ccccc21)c1ccc(Cl)cc1Cl	none (no result: PLAP activator, S1P2 blocker, S1P2 ag)
CCOC(=O)C1=C(C)Nc2sc(C(=O)c3ccc(C)cc3)c(N)c2C1c1ccc(C(=O)OC)cc1 (configuration not stated)	GALR2 ag 5.5 (no result: PLAP activator, S1P2 blocker, S1P2 ag)
CCOC(=O)c1ccc(CSc2n[nH]c(C)n2)o1	PLAP activator 2
O=C(Nc1cccc(-c2cnc3ccccc3n2)c1)c1cccc(NC(=O)c2ccco2)c1	none
O=C1c2cccc3cccc(c23)C(=O)N1c1nccs1	none
c1ccc(-c2c3ccccc3nc3[nH]c4ccccc4c23)cc1	GALR2 ag 5.0 (no result: PLAP activator, S1P2 blocker, S1P2 ag)
N=c1c(C(=O)NCC2CCCO2)cc2c(=O)n3ccccc3nc2n1Cc1cccnc1 (configuration not stated)	GALR2 ag 5.8 (no result: S1P2 blocker, S1P2 ag)
CCCCOc1ccc(Cl)cc1CSc1nnc(C)n1N	none
Cn1cc(Br)c(C(=O)NNC(=O)c2ccc(Cl)cc2)n1	none (no result: PLAP activator, S1P2 blocker, S1P2 ag)
CCCc1cc(C(N)=O)c(NC(C)=O)s1	none
CC(C)c1ccc(NC(=O)C(c2ccccc2)N2CC(=O)Nc3ccccc32)cc1 (configuration not stated)	none (no result: PLAP activator, S1P2 blocker, S1P2 ag)
O=C(NCc1ccc2c(c1)OCO2)C1CCN(Cc2cnn(-c3ccccc3)c2-n2cccc2)CC1	PLAP activator 2.5
O=C(CN1CCC(Cc2ccccc2)CC1)NC(=O)NCc1ccco1	none
CCOC(=O)c1c(-c2ccc(C)o2)csc1NC(=O)CSc1ncn[nH]1	PLAP activator 2.2
O=C(OCc1nc2ccc(Cl)cc2n1CCO)c1ccccc1	none (no result: PLAP activator, S1P2 blocker, S1P2 ag)
O=C(c1ccccc1)c1nc[nH]c1C(=O)Nc1ccccn1	PLAP activator 2.2
CC(=O)Nc1ccc(S(=O)(=O)NCc2csc(C)n2)cc1	none (no result: PLAP activator)
N#C/C(=C/c1ccc(N2CCCCCC2)o1)c1ccc(Cl)cc1	S1P2 blocker 49
CCN1CCN(c2nc3ccccc3nc2C(C#N)S(=O)(=O)c2ccc(C)c(C)c2)CC1 (configuration not stated)	PLAP activator 2
N#Cc1cnc(SCC(=O)NNC(=O)COc2cccc3ccccc23)nc1N	none (no result: PLAP activator, S1P2 blocker, S1P2 ag)
Cc1cc2nc(C)n(CCCNC(=O)Nc3ccc(F)cc3)c2cc1C	PLAP activator 2.3
Cc1cc(C)nc(N2CCC(CNC(=O)CCc3ccccc3)CC2)n1	none
CCc1c(C)[nH]c2nc3ccccc3n2c1=O	PLAP activator 2.3
O=C(CN1C(=O)CSc2ccccc21)Nc1ccccc1C(=O)N1CCOCC1	none (no result: S1P2 blocker, S1P2 ag)
C=CCn1c(C)cc(C(=O)CSc2n[nH]c(N)n2)c1C	PLAP activator 2.7
O=C(NNC(=O)C1CCCCC1)c1cnccn1	PLAP activator 2
O=c1onc(-c2ccc(Cl)cc2)n1Cc1ccc(F)cc1	none (no result: PLAP activator, S1P2 blocker, S1P2 ag)
Cc1cc(C)n(-c2nc(NCCO)c3c4c(sc3n2)CCCC4)n1	GALR2 ag 8.1
c1nc(N2CCCCC2)c2[nH]cnc2n1	none (no result: S1P2 blocker, S1P2 ag)
CCCCOC(=O)c1ccc(S(N)(=O)=O)o1	none (no result: PLAP activator, S1P2 blocker, S1P2 ag)
CCC(C)(C)NC(=O)Cc1ccc(C)cc1	none
COc1cc(NS(=O)(=O)c2ccc3c(c2)n(C)c(=O)n3C)cc(OC)c1	none
CC(C)C(=O)NC(=S)Nc1ccc(S(=O)(=O)N2CCN(C)CC2)cc1	none (no result: PLAP activator, S1P2 blocker, S1P2 ag)
COc1ccc(C)cc1NC(=O)C(=O)NNC(=O)c1ccco1	PLAP activator 2.5
O=C(COC(=O)c1ncc(Cl)c(Cl)c1Cl)c1ccc(Cl)s1	none (no result: PLAP activator, S1P2 blocker, S1P2 ag)
COc1ccc(Nc2ncnc3nc[nH]c23)cc1OC	PLAP activator 2 (no result: S1P2 blocker, S1P2 ag)
O=C(Cn1cc(S(=O)(=O)Cc2ccccc2)c2ccccc21)Nc1ccccc1	none (no result: PLAP activator, S1P2 blocker, S1P2 ag)
N=c1c(C(=O)NCc2ccc(F)cc2)cc2c(=O)n3ccccc3nc2n1CCCN1CCOCC1	GALR2 ag 9.7 (no result: S1P2 blocker, S1P2 ag)
CCOC(=O)c1sc(Nc2ccccc2)nc1C	none
CCOc1cccc2sc(Nc3nc4ccc(NC(C)=O)cc4s3)nc12	GALR2 ag 8.1 (no result: PLAP activator, S1P2 blocker, S1P2 ag)
CCCCNc1nc(=S)[nH]c2cc(OC)c(OC)cc12	none
O=C(Nc1ccc(S(=O)(=O)N2CCCCC2)cc1)c1ccc(CN2CCc3ccccc3C2)cc1	S1P2 blocker 52
Cc1ccc(C(=O)NNC(=O)CSc2nnc3c(n2)[nH]c2ccc(C)cc23)cc1	none
COc1ccc(OC)c(N(CC(=O)Nc2cccnc2)S(=O)(=O)c2ccccc2)c1	PLAP activator 2.2
CCCCOC(=O)c1ccc(NS(=O)(=O)c2cc(-c3nnnn3CC)ccc2OC)cc1	PLAP activator 2.2
CCOC(=O)N1CCN(C(=O)Nc2ccc(Cl)cc2)CC1	none
COc1ccc(S(=O)(=O)N2CCN(c3ccc4nnc(-c5ccc(F)cc5)n4n3)CC2)cc1	S1P2 blocker 48
COc1ccc(C(C)C)cc1S(=O)(=O)n1ccnc1C	none (no result: PLAP activator, S1P2 blocker, S1P2 ag)
N#Cc1c(NCCN)nc(-c2ccco2)c2c1CCCC2	S1P2 ag 20
CCOC(=O)c1c(-c2ccc(C)o2)csc1NC(=O)CN1CCOCC1	none
Cc1oc(-c2ccccc2F)nc1CN1CCC(C(=O)NC2CCCCCCC2)CC1	PLAP activator 2
COc1ccc(CNC(=O)CSc2nnc(Cn3nnc4ccccc43)n2C)cc1	none
CS(=O)(=O)Nc1nnc(SCC(=O)Nc2cccc([N+](=O)[O-])c2)s1	none (no result: PLAP activator, S1P2 blocker, S1P2 ag)
